This passage reports activity change, negative = inhibition results from PubChem BioAssay AID1259416 (Broad Institute, 2018).

The structures appear in SMILES notation. “And” between values parts separate entries of the source, which are not always exact repeats. Identical values can stand only once. The whole screen tested about 69,000 compounds, of which about 2,600 (3.8%) were called active. Rule as the data show it: active = activity change below about -70% (passing the limit was not always enough); inconclusive = no clear call, values can overlap the other calls. This excerpt belongs to a sample that is enriched for actives. The source holds several records for some structures; these can differ, active in one and inactive in another.

The assay in a line: inhibitors of Toxoplasma growth in IFN-γ-primed hosts – cell-based, primary screen (AID 1259416).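 Also: host cells are HeLa cells infected with Toxoplasma gondii.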 Conditions: Toxoplasma gondii growth in IFN-gamma-treated host cells; stronger effect = lower value; concentration not given here.
With `CC1=CC[C@@H]2CN(C(=O)c3cc(C(C)(C)C)[nH]c(=O)n3)C[C@@H]2C1`, the activity change, negative = inhibition was 5.83% (inactive).

With `COC(=O)Nc1nc2ccc(C(=O)C3CC3)cc2[nH]1`, the activity change, negative = inhibition is -69.3% (inactive).

For the compound `O=C(CCC1(c2ccccc2)NC(=O)NC1=O)Nc1ccc(N2CCCCC2)c(F)c1` (stereo not drawn), the activity change, negative = inhibition is -25.7% (inactive).

For `O=S(=O)(c1ccc(Cl)c(Cl)c1)N1CCC2(CC1)Nc1ccccc1-n1cccc12`, the activity change, negative = inhibition was 43% (inactive).

For `O=C(Cn1ncc2ccccc2c1=O)NCc1cc(Cl)c2c(c1)OCCCO2`, the activity change, negative = inhibition was 23% (inactive).

With `Cc1ncc(CN2CCC(Oc3cccc(C(=O)NCc4ccccc4)c3)CC2)s1`, the activity change, negative = inhibition was -28.1% (inactive).

As to `CC(C)NS(=O)(=O)c1ccc(OCC(=O)N2CCCCCC2)cc1`, the activity change, negative = inhibition was 1.18% (inactive).

On to `O=C(CC1COCCN1)NCCC(c1ccccc1)c1ccccc1` (stereo not drawn), for which the activity change, negative = inhibition was -9.21% (inactive).

Turning to `Cn1cc(CN2CCc3ncnc(-c4ccccc4)c3CC2)cn1`, the activity change, negative = inhibition is -8.43% (inactive).

For `CC(C)C(=O)NS(=O)(=O)c1ccc(NC(=O)c2ccccc2)cc1`, the activity change, negative = inhibition is 5.8% (inactive).

`Cc1sccc1C(=O)N1CCC2(CC1)CC(NS(C)(=O)=O)C2`: the activity change, negative = inhibition was 6.5% (inactive).

Consider `CCCC(=O)Nc1ccc2c(c1)OC[C@@H](C)N(CC1CCOCC1)C[C@H](C)[C@H](OC)CN(C)C2=O`, for which the activity change, negative = inhibition is -83.2% (active).

Consider `CCC(C)N(Cc1ccncc1)C(=O)Cc1nc(C)sc1C` (stereo not drawn), for which the activity change, negative = inhibition was 46% (inactive).

Consider `Cc1ccc(S(=O)(=O)Nc2cccc3c2O[C@H](CN(C)C(=O)Nc2ccc(C(F)(F)F)cc2)[C@@H](C)CN([C@@H](C)CO)C3=O)cc1`, for which the activity change, negative = inhibition is 16.3% (inactive).

On to `COc1cc(/C=C/CN2CCC3(CC2)c2ccccc2[C@@H](NC(=O)C(C)C)[C@@H]3OC)ccc1O`, for which the activity change, negative = inhibition was 12.6% (inactive).

Regarding `C[C@@H]1CN([C@H](C)CO)C(=O)c2cc(NS(=O)(=O)c3cccs3)ccc2O[C@@H](C)CCCCO[C@@H]1CN(C)C(=O)c1ccncc1`, the activity change, negative = inhibition was 14.1% (inactive).

Regarding `CO[C@H](c1ccccc1)c1n[nH]c(Cc2ccccc2)n1`, the activity change, negative = inhibition is 0.899% (inactive).

`COCCC(=O)N1CCN(CC2CC2)c2nc(C)ccc2C1`: the activity change, negative = inhibition was -15.5% (inactive).

In the case of `O=C(c1cc(COc2c(F)cccc2F)on1)N1CCCC1c1ccco1` (stereo not drawn), the activity change, negative = inhibition is 1.77% (inactive).

As to `Cc1ccc(N2CC3(CCN(C(=O)COc4ccccc4)C3)CC2=O)cc1` (stereo not drawn), the activity change, negative = inhibition was -15.8% (inactive).

`Fc1ccc2c(c1)C(c1cccnc1)=NNC(c1cccs1)=N2`: the activity change, negative = inhibition was -8.32% (inactive).

In the case of `O=C(Nc1nc(-c2ccc(Br)cc2)cs1)c1c(O)c2ccccc2[nH]c1=O`, the activity change, negative = inhibition was 8.75% (inactive).

As for `O=C(Cc1ccccc1)NCCc1nc(N2CCOCC2)ncc1C(=O)N1CCCC1`, the activity change, negative = inhibition was 8.84% (inactive).

Regarding `Cc1cccn2cc(C(=O)NC[C@@H]3CCNC[C@H]3O)nc12`, the activity change, negative = inhibition is -3.48% (inactive).

On to `Cc1nn(CC(=O)N(C)Cc2ccccc2)c(=O)c2nc(-c3ccccc3)sc12`, for which the activity change, negative = inhibition is -55.4% (inactive).

With `CN1CCO[C@@H]2CN(C(=O)CC3Cc4ccccc4C3)C[C@@H]2C1`, the activity change, negative = inhibition is 112% (inactive).

As for `Cc1nc(SCC(=O)Nc2cccc(C(F)(F)F)c2)oc1C`, the activity change, negative = inhibition was 21% (inactive).

On to `CCOc1ccc(-c2nc3c(s2)CN(S(=O)(=O)c2cccc(C)c2)CC3)cc1`, for which the activity change, negative = inhibition was 4.52% (inactive).

With `NCC(=O)CCC(=O)OCc1ccccc1`, the activity change, negative = inhibition was 9.17% (inactive).

In the case of `CCc1cccc(NC(=O)c2c(O)c3cccnc3n(-c3cccc(F)c3)c2=O)c1`, the activity change, negative = inhibition is -96.6% (active).

On to `Cc1c(C(=O)N2CCCCC2)oc2ccc3c(c12)C(=O)CC1(CCCCCC1)O3`, for which the activity change, negative = inhibition was -112% (active).

Turning to `Cc1cc(C(F)F)nn1CC(=O)NCCn1ncc(-c2ccncc2)c1-c1cccs1`, the activity change, negative = inhibition was -65.9% (inactive).

As to `COc1c(C)c2c(c(O)c1C/C=C(\C)CCC(=O)O)C(=O)OC2`, the activity change, negative = inhibition is -91.9% (active).

For `CN1CCN(c2ccc3nc(-c4c(N)c5c(F)cccc5[nH]c4=O)[nH]c3c2)CC1`, the activity change, negative = inhibition is -66.4% (inactive) and -77.3% (active).

`Cc1ccsc1C(=O)Nc1ccc(-c2nc(Cn3cccn3)c(C)o2)cc1`: the activity change, negative = inhibition was -12.6% (inactive).

`Cc1nn(C)c(C)c1CCC(=O)N[C@H]1CCC(=O)NC1c1cccnc1` (stereo partly drawn): the activity change, negative = inhibition was 85.1% (inactive).

Consider `CN(C)C(=O)[C@@H]1CCS(=O)(=O)[C@H]2CN(C(=O)NCc3ccccc3)C[C@@H]12`, for which the activity change, negative = inhibition was 7.18% (inactive).

As for `FC(F)(F)c1cccc2c(N3CCN(C4CCOCC4)CC3)ccnc12`, the activity change, negative = inhibition is -46.1% (inactive).

In the case of `CCC(=O)Nc1ccc(-c2nc(Cn3cccn3)c(C)o2)cc1`, the activity change, negative = inhibition was 61.8% (inactive).

Take `Cc1ccc(C(=O)N2CCC3(CC2)CCN(c2cnn(C)c2)C3=O)cc1`: the activity change, negative = inhibition was 19.8% (inactive).

On to `CC(C)CNC(=O)c1ccc2c(c1)C(c1ncn(C(C)C)n1)CN2C(=O)c1ccccc1` (stereo not drawn), for which the activity change, negative = inhibition was -46.3% (inactive).

As to `Cc1ccc(NC(=O)NCC(c2cccnc2)c2c[nH]c3ccccc23)cc1F` (stereo not drawn), the activity change, negative = inhibition is 41.3% (inactive).

Take `Cc1cc(C(=O)N2CCc3c(COCCN(C)C)cncc3C2)no1`: the activity change, negative = inhibition was -28.8% (inactive).

Take `CC[C@]1(O)C[C@@H]2CN(CCc3c([nH]c4ccccc34)[C@@](C(=O)OC)(c3cc4c(cc3OC)N(C)[C@H]3[C@@](O)(C(=O)OC)[C@H](OC(C)=O)[C@]5(CC)C=CCN6CC[C@]43[C@@H]65)C2)C1`: the activity change, negative = inhibition is -97.6% (active).

Regarding `O=C1N[C@H](c2ccccc2)COCc2cn(nn2)CC[C@H]1Cc1cccc(Cl)c1`, the activity change, negative = inhibition is -2.88% (inactive).

As to `Cc1noc(C[C@H]2C[C@@H]3CN(C(=O)c4ccco4)C[C@H]3O2)n1`, the activity change, negative = inhibition is -25% (inactive).

For `O=C(NCCc1csc(-c2ccccc2)n1)c1ccccc1F`, the activity change, negative = inhibition is 455% (inactive).

As to `CCN1C(=O)[C@H]2CN(c3ncccn3)C[C@@H]2C12CCN(S(=O)(=O)CC(C)C)CC2`, the activity change, negative = inhibition is -13.4% (inactive).

Consider `O=S(=O)(NCc1ccccc1)N1CCCC1c1ccccn1` (stereo not drawn), for which the activity change, negative = inhibition was -3.86% (inactive).

Take `C[C@@H]1CCCCO[C@H](CN(C)C(=O)CCCN(C)C)[C@H](C)CN([C@@H](C)CO)C(=O)c2cc(NS(=O)(=O)c3ccc(Cl)cc3)ccc2O1`: the activity change, negative = inhibition was -84.8% (active).

With `O=C(/C=C/c1ccc(CN(CCO)CCc2c[nH]c3ccccc23)cc1)NO`, the activity change, negative = inhibition is -85.7% (active).

`CCn1c(-c2cc(NC(=O)c3ccncc3)n[nH]2)cc2ccccc21`: the activity change, negative = inhibition is -91% (active).

Regarding `CSc1ccc(C2c3[nH]c4ccccc4c3CCN2C(=O)c2cc3ccccc3[nH]2)cc1` (stereo not drawn), the activity change, negative = inhibition is -96.3% (active).

`Cc1cccc(C2c3[nH]c4ccccc4c3CCN2C(=O)c2ccccc2C)c1` (stereo not drawn): the activity change, negative = inhibition was -84.7% (active).

As for `Clc1cccc(-c2nnc(-c3nc(NC4CCCC4)c4ccccc4n3)o2)c1`, the activity change, negative = inhibition is -77.4% (active).

Consider `Cc1noc(C)c1S(=O)(=O)Nc1ccc2c(c1)C(=O)N([C@@H](C)CO)C[C@H](C)[C@@H](CN(C)C(=O)Nc1cccc3ccccc13)OCCCC[C@H](C)O2`, for which the activity change, negative = inhibition is 141% (inactive).

`CC1=C(C(=O)NCCCN2CCCCC2)C2(CCN(S(C)(=O)=O)CC2)OC1=O`: the activity change, negative = inhibition was 16.4% (inactive).

`CCOC1C2CCC1N(S(=O)(=O)c1cccc(C)c1)CCO2` (stereo not drawn): the activity change, negative = inhibition was 16.8% (inactive).
